Data from PubChem BioAssay (NCATS).
Records with an inconclusive call do not appear. A number with no mark means an inactive call. Calls of active or inactive are those of the source. Calls come from the whole dose curve; as a rule, active = well fitted cell-killing curve with a large enough effect; inconclusive = small, poorly fitted or top-dose-only effect, or effect the other way; inactive = flat fitted curve, though single readings scatter.

Assay: qHTS assay for cell viability of the p53RE-bla HCT-116 cell line (AID 743292); note: nearly all actives have a fitted effect of over 55% in size
Details: p53RE-bla HCT-116 viability, ATP luminescence, 16 h; series mostly up to 95 µM; activity change, negative = cytotoxicity: at the top concentration
In short: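 Readout: CellTiter-Glo luminescence after 30 min RT. Treatment: compounds in DMSO, 16 h, 37 C. Cells: CellSensor p53RE-bla HCT-116, 4,000/well, preincubated 5 h.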
% is set by controls: 0 for no effect and ±100 for the full control effect; potency is the fitted concentration of half-maximal effect.

Row | Compound | Potency | activity change, negative = cytotoxicity [%]
1 | C[C@]12C[C@H](O)[C@H]3[C@@H](CCC4=CC(=O)CC[C@@]43C)[C@@H]1CC[C@@H]2C(=O)CO | inactive | –
2 | NCCNCCNCCNCCN | inactive | –
3 | COc1ccccc1O | inactive | –
4 | C[C@]12CC[C@@H]3c4ccc(O)cc4CC[C@H]3[C@@H]1CCC2=O | – | -0.713
5 | NCCNCCNCCN | – | -4.76
6 | O=C1O[C@H]([C@@H](O)CO)C(O)=C1O | inactive | –
7 | NC(=O)c1ncn([C@@H]2O[C@H](CO)[C@@H](O)[C@H]2O)n1 | – | 0.345
8 | Cc1cc2nc3c(=O)[nH]c(=O)nc-3n(C[C@H](O)[C@H](O)[C@H](O)CO)c2cc1C | – | 0.226
9 | O=S(=O)(O)NC1CCCCC1 | – | 14.6
10 | CC1(C)[C@@H]2CC[C@@]1(C)C(=O)C2 | – | -11.2
11 | [Cl][In]([Cl])[Cl] | – | 3.9
12 | CN(C)CCOC(C)(c1ccccc1)c1ccccn1 (configuration not stated) | – | 1.29
13 | CC12CCC(CC1)C(C)(C)O2 | – | -7.48
14 | CCCCC(CC)COC(=O)c1ccccc1O (configuration not stated) | – | -10.9
15 | Oc1cccc(O)c1 | – | -6.72
16 | Nc1ccc(S(=O)(=O)Nc2nccs2)cc1 | – | 0.148

Row | Compound | Potency | activity change, negative = cytotoxicity [%]
17 | CNC(=O)Oc1ccc2c(c1)[C@]1(C)CCN(C)[C@@H]1N2C | – | 1.21
18 | Cc1c(O)cccc1C(=O)N[C@@H](CSc1ccccc1)[C@H](O)CN1C[C@H]2CCCC[C@H]2C[C@H]1C(=O)NC(C)(C)C | 28.2 µM (active) | –
19 | CN(C)CCCN1c2ccccc2CCc2ccccc21 | – | 16.9
20 | O=C1NS(=O)(=O)c2ccccc21 | – | -0.649
21 | CC1=C(/C=C/C(C)=C/C=C/C(C)=C/C(=O)O)C(C)(C)CCC1 | inactive | –
22 | NC(=O)N/N=C/c1ccc([N+](=O)[O-])o1 | inactive | –
23 | CC(O)COc1ccccc1 (configuration not stated) | – | 10.2
24 | COc1ccc(Cl)cc1C(=O)NCCc1ccc(S(=O)(=O)NC(=O)NC2CCCCC2)cc1 | – | -0.496
25 | CC(O)CN(CCN(CC(C)O)CC(C)O)CC(C)O (configuration not stated) | – | -1.6
26 | CCCCCCCCCCCCOS(=O)(=O)O | inactive | –
27 | CCCCOC(=O)c1ccc(O)cc1 | inactive | –
28 | O=C1c2c(O)cccc2Cc2cccc(O)c21 | – | -6.51
29 | CCOC(=O)c1ccc(O)cc1 | – | -9.49
30 | CCCc1c(OCCCCc2nn[nH]n2)ccc(C(C)=O)c1O | – | -7.92
31 | Cc1cccc(Nc2cc(Cl)nc(SCC(=O)O)n2)c1C | – | -8.33
32 | Cc1cc(CC(=O)O)n(C)c1C(=O)c1ccc(Cl)cc1 | – | -6.22
